tested on: HCI01 (cells of a triple-negative basal-like breast cancer xenograft); assay: cell viability of combination (% of vehicle); higher = less cytotoxic; details: 1 µM; 72 h; partner dose: 10 nM
Protocol: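 PDX cells were treated for 72 h with each drug at 1 µM plus carfilzomib (10 nM; 100 nM for WHIM2). Luciferase viability is expressed as percent of vehicle.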

| SMILES | cell viability of combination |
| --- | --- |
| COc1cccc2c1C(=O)c1c(O)c3c(c(O)c1C2=O)CC(O)(C(=O)CO)CC3OC1CC(N)C(O)C(C)O1 (stereo not given) [Doxorubicin] + CC(C)C[C@H](NC(=O)[C@H](CCc1ccccc1)NC(=O)CN1CCOCC1)C(=O)N[C@@H](Cc1ccccc1)C(=O)N[C@@H](CC(C)C)C(=O)[C@@]1(C)CO1 [Carfilzomib] | 55.4 |
| Oc1c(Cl)cc(Cl)c2cccnc12 [Chloroxine] + CC(C)C[C@H](NC(=O)[C@H](CCc1ccccc1)NC(=O)CN1CCOCC1)C(=O)N[C@@H](Cc1ccccc1)C(=O)N[C@@H](CC(C)C)C(=O)[C@@]1(C)CO1 [Carfilzomib] | 79.4 |
| C=C1C(=CC=C2CCCC3(C)C2CCC3C(C)C=CC(C)C(C)C)CC(O)CC1O (stereo not given) [Doxercalciferol] + CC(C)C[C@H](NC(=O)[C@H](CCc1ccccc1)NC(=O)CN1CCOCC1)C(=O)N[C@@H](Cc1ccccc1)C(=O)N[C@@H](CC(C)C)C(=O)[C@@]1(C)CO1 [Carfilzomib] | 67 |
| COC(=O)NC(C(=O)NC(Cc1ccccc1)C(O)CN(Cc1ccc(-c2ccccn2)cc1)NC(=O)C(NC(=O)OC)C(C)(C)C)C(C)(C)C (stereo not given) [Atazanavir] + CC(C)C[C@H](NC(=O)[C@H](CCc1ccccc1)NC(=O)CN1CCOCC1)C(=O)N[C@@H](Cc1ccccc1)C(=O)N[C@@H](CC(C)C)C(=O)[C@@]1(C)CO1 [Carfilzomib] | 79.8 |
| COc1ccc2c(O[C@H]3CC4C(=O)N(C)CCCC/C=C\[C@H]5C[C@@]5(C(=O)NS(=O)(=O)C5CC5)NC(=O)[C@@H]4C3)cc(-c3nc(C(C)C)cs3)nc2c1C (stereo not given in full) [Simeprevir] + CC(C)C[C@H](NC(=O)[C@H](CCc1ccccc1)NC(=O)CN1CCOCC1)C(=O)N[C@@H](Cc1ccccc1)C(=O)N[C@@H](CC(C)C)C(=O)[C@@]1(C)CO1 [Carfilzomib] | 82.7 |
